Screening data deposited in PubChem by The Scripps Research Institute Molecular Screening Center.
A selection: hits, their analogues and other compounds. The true share with any hit is near 3.5%.
FBW7 act: FBW7 E3 ligase activators, primary screen, biochemical, AlphaScreen, human; actives 0.13% (n = 650,000); normalized activity (activation), % at 26.1 µM; AlphaScreen FBW7–phospho-cyclin E peptide binding, activator screen; F-box/WD repeat-containing protein 7 (Homo sapiens), Q969H0; AID 1259310, 2017; in the data active means normalized activity above about 1.9%;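 further: purified mutant Fbw7 with reduced substrate affinity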
MITF inh: MITF inhibitors, primary screen, biochemical, AlphaScreen, human; AlphaScreen MITF homodimerization, bead proximity signal; inhibition, % at 2.6 µM; actives 0.91% (n = 650,000); AID 1259374, 2018; in the data active means inhibition above about 50%
TEAD-YAP block: TEAD-YAP interaction inhibition, primary screen, TEAD-YAP interaction inhibitor project, luminescence, HEK-TIYL cells; TEAD-Gal4/YAP UAS-luciferase luminescence; inhibition, % at 9.12 µM; actives 1.4% (n = 640,000); in the data active means inhibition above about 32%
GPR151 activ: activators of human GPR151, primary screen, cell-based, PathHunter beta-arrestin, luminescence | AID 1508602, 2020 | PathHunter beta-arrestin GPR151 cells | G-protein coupled receptor 151 (Homo sapiens), Q8TDV0 | actives 1% (n = 650,000) | activation, % at 11.2 µM; in the data active means activation above about 4.9%
Target sequence (Q8TDV0 whole entry, looked up): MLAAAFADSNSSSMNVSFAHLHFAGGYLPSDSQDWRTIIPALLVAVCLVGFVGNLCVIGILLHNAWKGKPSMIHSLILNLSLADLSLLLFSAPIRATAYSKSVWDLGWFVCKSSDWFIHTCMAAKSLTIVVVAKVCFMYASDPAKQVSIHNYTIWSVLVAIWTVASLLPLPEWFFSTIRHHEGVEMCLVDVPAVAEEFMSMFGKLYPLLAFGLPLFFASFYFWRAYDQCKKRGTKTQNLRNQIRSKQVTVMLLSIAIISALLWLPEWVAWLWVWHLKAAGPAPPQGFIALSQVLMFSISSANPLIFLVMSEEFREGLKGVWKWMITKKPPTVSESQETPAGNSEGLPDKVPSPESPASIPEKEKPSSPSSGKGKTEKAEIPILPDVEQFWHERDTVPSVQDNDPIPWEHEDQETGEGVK
GPR151 conf act: GPR151 activators, triplicate retest, confirmation, cell-based, PathHunter beta-arrestin, luminescence | 6,700 tested, under 10 active | activation, % at 11.2 µM | AID 1508609, 2020 | GPR151 PathHunter beta-arrestin cells, 90 min; % of EA-reagent control over plate median | shares compounds with GPR151 activ;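 active means mean percent activation across replicates above the confirmation screen cutoff of 4.91%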
GPR119 counter: GPR119 activators in beta-arrestin cells, counter-screen for GPR151 activator project, cell-based, PathHunter beta-arrestin, luminescence, triplicate; shares compounds with GPR151 activ; activation, % at 11.2 µM; AID 1508611, 2020; actives 0.3% (n = 6,700); 90 min; 0 = compound-well median, 100 = enzyme-acceptor control;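 active means mean percent activation in the counterscreen above 29.09%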;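 further: counterscreen on off-target GPR119 to flag nonselective hits from the GPR151 activator screen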
Numbers stand for hits; - = inactive; . = not tested or not shown.

SMILES | FBW7 act | MITF inh | TEAD-YAP block | GPR151 activ | GPR151 conf act | GPR119 counter
CCN1CC=C2C(C#N)=C(N)C(C#N)(C#N)C(c3c(OC)ccc4ccccc34)C2C1 (stereo unspecified) | - | - | - | 5.6 | - | -
COc1ccccc1N1CCN(C2CCCN(Cc3cccn3-c3cccnc3)C2)CC1 (stereo unspecified) | - | - | - | 7.5 | - | -
CC(=O)Nc1ccc(NC(=O)CSc2nnc(-c3ccncc3)n2N)cc1 | - | - | - | 5.5 | - | -
COc1ccc(C2C(C(N)=O)=C(C)Nc3ncnn32)cc1OC (stereo unspecified) | - | - | - | 5.1 | - | -
COc1ccccc1-c1coc2cc(OC(=O)C(C)(C)C)ccc2c1=O | - | - | - | 6.9 | - | -
Cc1c(C(=O)Nc2ccc3oc(-c4ccncc4)nc3c2)cccc1[N+](=O)[O-] | - | - | - | - | . | .
O=C(Nc1cccc(N2CCC(NC3C4CC5CC3CC(O)(C5)C4)CC2)c1)C1CC1 (stereo unspecified) | - | - | - | - | . | .
Cc1cccc(-n2nnnc2C(c2ccccc2)N2CCOCC2)c1 (stereo unspecified) | - | - | - | 8.5 | - | -
CCCCCCCC1=NN2C(=N)/C(=C/c3ccc(N(C)C)cc3)C(=O)N=C2S1 | - | - | - | 5.7 | - | -
N#CCCN(Cc1cccnc1)C(=S)NC(=O)c1cccs1 | - | - | - | 5.6 | - | -
COCCNC(=O)[C@@H]1C[C@H](NCc2ccccc2Cl)CN1C1Cc2ccccc2C1 | - | - | - | 6.4 | - | -
COc1ccc2c(c1)CC(c1nc(Nc3cn[nH]c3)c3ccccc3n1)CO2 (stereo unspecified) | - | - | - | - | . | .
CC(C)(C)OC(=O)N1CCN(c2nccc(-c3ccc(-c4ccc(Cl)cc4)s3)n2)CC1 | . | . | . | 5.3 | - | -
c1ccc(Oc2ccc(Nc3nccn4c(-c5ccoc5)cnc34)cc2)cc1 | - | - | - | - | . | .
NNC(=O)/C(=C\c1ccccc1)NC(=O)c1ccccc1 | - | - | - | - | . | .
CCc1cccc(OCC(=O)Nc2ccccc2C(N)=O)c1 | - | - | - | 10 | - | -
COC(=O)CC(NC1CCN(c2ccc(CC(=O)N3CCCC3)cc2)CC1)C(=O)OC (stereo unspecified) | - | - | - | 6.1 | - | -
Cc1ccc(-c2[nH]ncc2CN(C)Cc2c(C)n[nH]c2C)cc1C | - | - | - | - | . | .
CC(=O)c1ccc(NC(=O)COC(=O)c2ccc3c(c2)nc(C)n3-c2ccccc2)cc1 | - | - | - | 7.1 | - | -
COc1ccc(OC)c(NC(=O)c2nn(-c3ccc(OC)cc3OC)c(=O)c3ccccc23)c1 | - | - | - | 8.7 | - | -
COC(=O)c1c(C)oc2ccc(N(C(C)=O)S(=O)(=O)c3cc(C)ccc3C)cc12 | - | - | - | - | . | .
CC(C)c1ccc(C(=O)NC(=S)Nc2ccccc2C(N)=O)cc1 | - | - | - | - | . | .
Cn1c(SCC(=O)Nc2ccc3nc(SCC(=O)c4ccc(Cl)cc4)sc3c2)nnc1-c1ccc(N)cc1 | 29 | - | - | 5.5 | - | -
COC(=O)c1ccc(C2C3=C(CC(C)(C)CC3=O)N(c3cccc(C(F)(F)F)c3)C3=C2C(=O)CC(C)(C)C3)cc1 | - | - | - | 6.8 | - | -
CS(=O)(=O)c1ccc(Cl)c(NC(=S)NC(=O)C2CC2)c1 | - | - | - | - | . | .
SMILES | FBW7 act | MITF inh | TEAD-YAP block | GPR151 activ | GPR151 conf act | GPR119 counter
CCOC(=O)c1sc(=NC(=O)c2cccc3ccccc23)n(C)c1C | - | - | - | 7.8 | - | -
CSc1ccc(CN2CCC(N3CCCCC3)CC2)cc1 | - | - | - | - | . | .
Cn1cccc1CN1CC[C@H]2[C@H](CCC(=O)N2Cc2ccc(F)cc2)C1 | - | - | - | - | . | .
O=C(O)CCC(=O)c1ccc(Cc2ccccc2)cc1 | - | - | - | 5.3 | - | -
CC(=O)Nc1ccc(NC(=O)CSc2ncnc3c2cnn3-c2ccc(C)cc2C)cc1 | - | - | - | 5.2 | - | -
COc1cc(C#N)ccc1OCC(=O)NC(C)c1ccc(F)cc1 (stereo unspecified) | - | - | - | - | . | .
COc1ccc(CCNc2ncnc3c2cnn3C)cc1OC | - | - | - | - | . | .
